High-throughput results as filed in PubChem.
Many of the other results were omitted from the sample, so hits are more common in it than they were.
12-LOX inh: ALOX12 (human) lipoxygenase inhibition | Potency, µM (doses to about 108 µM), for inactives: at the highest dose activity change, negative = inhibition, hits mostly inhibitors | purified 12hLO, xylenol orange hydroperoxide absorbance | 580,000 compounds, 1.1% hits | AID 1671190; further: potency means the concentration at half of the fitted maximal effect
Target sequence (P18054 whole entry, looked up): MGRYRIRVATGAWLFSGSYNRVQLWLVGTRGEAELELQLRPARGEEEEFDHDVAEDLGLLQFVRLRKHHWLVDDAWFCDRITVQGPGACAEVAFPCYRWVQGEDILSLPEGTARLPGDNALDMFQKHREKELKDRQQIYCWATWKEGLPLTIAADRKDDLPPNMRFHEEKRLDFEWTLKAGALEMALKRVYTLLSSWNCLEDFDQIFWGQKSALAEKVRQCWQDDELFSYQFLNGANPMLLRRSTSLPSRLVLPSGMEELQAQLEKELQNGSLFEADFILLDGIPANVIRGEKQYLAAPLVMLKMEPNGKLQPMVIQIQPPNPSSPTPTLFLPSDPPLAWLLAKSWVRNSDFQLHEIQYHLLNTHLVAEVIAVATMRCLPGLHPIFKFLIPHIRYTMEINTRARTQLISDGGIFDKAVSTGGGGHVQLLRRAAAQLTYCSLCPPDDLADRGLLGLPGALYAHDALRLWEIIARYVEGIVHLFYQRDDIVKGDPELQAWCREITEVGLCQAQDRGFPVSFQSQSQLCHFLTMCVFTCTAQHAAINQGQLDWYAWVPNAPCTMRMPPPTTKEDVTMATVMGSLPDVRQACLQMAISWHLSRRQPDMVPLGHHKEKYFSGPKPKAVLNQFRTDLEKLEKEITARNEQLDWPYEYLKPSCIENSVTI
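Purified human 12hLO (150 nM final) in 25 mM Hepes, 0.01% Triton X-100, pH 7.0 was preincubated 15 min at room temperature with compound. Then 40 uM arachidonic acid was added, 30 min. Hydroperoxide was read by Fe-XO absorbance ratio 573/405 nm.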
IL-1B inflam inh: inhibitors of inflammasome signaling (IL-1 beta secretion); THP-1 LPS/ATP IL-1B secretion, AlphaLISA, 16 h; active compounds read low; activity change, % at 57.5 µM; 360,000 compounds, 4.7% hits; AID 743279; in the data active means activity change below about -50%; inconclusive means mostly about -30% to -49%
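Secreted IL-1B measured by AlphaLISA bead assay after 16 h compound exposure of THP-1 cells; compounds (final up to 57.5 uM) added 1 h before LPS (250 ng/mL) and ATP (1.25 mM) stimulation; lower signal means less secretion.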
HT1080-NT tox: kills 2HG-producing HT-1080-NT fibrosarcoma cells. HT-1080-NT fibrosarcoma viability, CellTiter-Glo ATP luminescence, 48 h. Potency, µM (highest dose often 46.1 µM), for the others: at the highest dose activity, negative = less viability, actives largely listed as cytotoxic. 360,000 compounds, 1.6% hits. AID 686970;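 further: NT is the 2HG producing partner of a matched IDH1 knockdown line; potency means the concentration at half of the fitted maximal effect; 0% = DMSO-treated cells and -100% = media-only wells without cells; nearly all actives have a fitted effect of over 55% in size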
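Compounds were tested in concentration-response format on HT-1080-NT cells for 48 hours at 37 degrees C. Cell viability came from CellTiter-Glo luminescence; curves were classified by r2, response magnitude and activity.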
TDP1 cell CPT: DT40-hTDP1 cell growth loss with CPT | Potency, µM (doses to about 46.2 µM), inactives show at the highest dose activity change, negative = growth inhibition, most hits filed as inhibitors | AID 686979 | chicken DT40 Tdp1-/-;hTDP1 cells + 20 nM CPT, ATP luminescence, 48 h | 420,000 compounds, 12% hits; further: potency means the concentration at half of the fitted maximal effect; nearly all actives have a fitted effect of over 55% in size
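Cell growth measured by CellTiter-Glo luminescence after a minimum 48 h, 37 C compound exposure with 20 nM CPT in Tdp1-knockout DT40 cells stably expressing hTDP1, seeded 400/well; qHTS titration format.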
HT1080 IDH1KD tx: HT-1080 IDH1 knockdown cell toxicity (counter line). HT-1080 IDH1 knockdown viability, ATP luminescence, 48 h. Potency, µM (highest dose often 46.1 µM), inactives show at the highest dose activity, negative = toxicity, usual class: cytotoxic. 360,000 compounds, 2% hits;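 further: potency means the concentration at half of the fitted maximal effect; 0% = DMSO wells and -100% = cell-free medium wells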
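HT-1080-IDH1KD cells (IDH1 knocked down), 750/well in RPMI with 5% FBS, treated with compound 48 h at 37 degrees C. Viability by CellTiter-Glo luminescence, normalised to DMSO and no-cell wells; concentration-response curves classed.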
TDP1 cell noCPT: qHTS for Inhibitors of human tyrosyl-DNA phosphodiesterase 1 (TDP1): qHTS in cells in absence of CPT; DT40 Tdp1-/- hTDP1 cells, no CPT, ATP luminescence, 48 h; Potency, µM (titrated, usually from 46.2 µM), for inactives: top-dose activity change, negative = growth inhibition, hits mostly inhibitors; 420,000 compounds, 15% hits; further: potency means the concentration at half of the fitted maximal effect; nearly all actives have a fitted effect of over 55% in size
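Camptothecin absent (DMSO only). Human TDP1-complemented DT40 knockout cells, 400 cells/well, 37 °C for minimum 48 hr; ATP measured via CellTiter-Glo, 30 min dark incubation, luminescence.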
* marks the source's active call; other numbers are inactive results; ? = inconclusive; . = no result shown; ! = not confirmed by another sample; [ ] = another dose, or the depositor's remark. Unless noted, the call rests on the fitted dose curve; in most records, active means well fitted curve in the direction sought with a large enough effect; inconclusive means small, poorly fitted or top-dose-only effect, or another doubt; inactive means no such curve, though single readings can be large; an effect the other way counts as inactive or inconclusive. Unless noted, on the % scale 0 is the no-effect control and ±100 the full control effect.

SMILES	12-LOX inh	IL-1B inflam inh	HT1080-NT tox	TDP1 cell CPT	HT1080 IDH1KD tx	TDP1 cell noCPT
Cc1cccc(C(=O)NCC(c2cccs2)S(=O)(=O)c2cccs2)c1 (stereo not drawn)	-20.6%	.	.	?	.	14.6µM*
O=C(c1ccco1)N1CCCCC1c1nc(CCOCC2CC2)no1 (stereo not drawn)	18.7%	.	.	.	.	.
CCc1ccccc1N(CC)C(=O)C1CCN(c2ncnc3c2nc2n3CCCCC2)CC1	-2.9%	-26.6	-5.3%	8.2µM*	?	4.11µM*
Cc1nn(C)c(Cl)c1CN1CCOc2ccc(CN3CCC(Oc4cccnc4)CC3)cc2C1	3.7%	.	.	10.3µM*	.	8.2µM*
N#Cc1nc(/C=C/c2ccc(F)cc2)oc1N1CCCCC1	2.9%	.	.	?	.	?
O=C(Nc1ccc(Oc2ccccc2)cc1)C1CCN(c2c3c(nc4ncnn24)CCC3)CC1	7.3%	-91.3*	-25.5%	14.6µM*	-9.4%	18.4µM*
CN(CCOc1ccccc1)Cc1nc(N)nc(N(C)C)n1	39.9%	.	.	.	.	.
CC(C)c1ccc(NC(=O)CSC2=Nc3ccccc3C3=NC(CC(=O)NCCc4ccccc4)C(=O)N23)cc1 (stereo not drawn)	-17.6%	.	.	?	.	?
O=C(Nc1ccc(N2CCCC2)c(Cl)c1)c1ccc(Br)o1	?	-27.2	?	18.4µM*	?	?
CCOCc1nc(C2CCCN(C(=O)Cc3ccccc3C)C2)no1 (stereo not drawn)	10.4%	.	.	.	.	.
Cc1nc2ccccc2c(=O)n1/N=C/c1cc(Br)ccc1O	420.5%	228.5	?	?	?	?
COc1ccc(-n2c(CNc3ccc(C)cc3)nnc2SCc2ccccc2)cc1	?	-18.7	-13.3%	?	-16.5%	16.4µM*
N#CCNC1CC(=O)N(c2ccc(F)cc2)C1=O (stereo not drawn)	42.0%	-15.3	2.2%	4.61µM*	7.4%	?
CC(Sc1cc(Cl)ccc1Cl)C(=O)NCCc1ccccn1 (stereo not drawn)	1.8%	.	.	.	.	.
O=C(CCCn1c(=O)c2sccc2n(Cc2c(F)cccc2Cl)c1=O)NCc1ccccc1	0.8%	.	.	?	.	16.4µM*
Cc1cc(C)cc(NC(=O)c2cc(-c3ccncc3)nc3ccccc23)c1	35.2%	.	.	.	.	.
COc1ccc(-c2ccc(F)cc2)cc1[C@H]1[C@H]2C=CC[C@@H](C)[C@@H]2C(=O)N1Cc1ccccc1	-9.0%	-5.0	?	?	?	?
CC1=C[C@@H](CNC(=O)Nc2ccccc2)[C@H](C(C)C)C[C@H]1CC(=O)NCCN1CCOCC1	16.0%	.	.	.	.	.
O=C1CC(c2ccccc2)N(Cc2ccncc2)CCCN(S(=O)(=O)c2cccs2)CCN1 (stereo not drawn)	6.1%	.	.	.	.	.
Cc1ccc(NC(=O)C(Cc2ccccc2)n2cccc2)c(C)c1 (stereo not drawn)	-8.8%	.	.	14.6µM*	.	14.6µM*
CC(C)Cc1ccc(C(C)C(=O)Nc2ccccc2O)cc1 (stereo not drawn)	?	-94.6*	3.66µM*	8.2µM*	23.1µM*	8.2µM*
COc1cccc(/C=C2\C(=O)N(c3cccc(C)c3)C(=O)c3ccccc32)c1	-24.2%	?	2.7%	25.9µM*	9.2%	?
CC(=O)O[C@]1(C(C)=O)CC[C@H]2[C@@H]3C[C@H](C)C4=CC(=O)CC[C@]4(C)[C@H]3CC[C@@]21C	1.4%	?	?	18.4µM*	?	16.4µM*!
COc1cc(NC(=O)CN2C(=O)COc3ccc(S(=O)(=O)N4CCCCC4)cc32)cc(OC)c1	7.0%	0.0	-10.5%	?	-1.0%	?
CCn1c(-c2ccccc2)cc2ccccc21	34.2%	.	.	.	.	.
SMILES	12-LOX inh	IL-1B inflam inh	HT1080-NT tox	TDP1 cell CPT	HT1080 IDH1KD tx	TDP1 cell noCPT
CC(C)CCn1c(=O)c2sccc2n2c(CCCC(=O)NCc3ccc(F)cc3)nnc12	-15.4%	.	.	18.4µM*	.	?
COc1ccc(Cl)cc1NC(=O)Cn1c(=O)n(Cc2cccs2)c(=O)c2cccnc21	-19.7%	.	.	?	.	18.4µM*
CCN(CC)CCCC(C)NC(=O)C(CC(C)C)NC(=O)OC (stereo not drawn)	-2.1%	.	.	.	.	.
COCOCCn1cc(CN2CCS(=O)(=O)N(Cc3ccc(-c4cccc(CO)c4)cc3)C(C(C)C)C2=O)nn1 (stereo not drawn)	-16.4%	25.2	-2.0%	?	6.8%	20.6µM*
COc1ccc(F)cc1NC(=O)C1CCN(c2nc(-c3ccc(OC)c(OC)c3)no2)CC1	-20.6%	.	.	4.61µM*	.	16.4µM*
c1ccc(-c2csc(-c3nc4ccccc4[nH]3)n2)cc1	.	.	.	16.8µM*	.	26.6µM*
Cc1ccc2nc(N(CCCN(C)C)C(=O)COc3ccc(Cl)cc3)sc2c1	?	-28.4	2.1%	?	4.8%	20.6µM*
CCc1ccc(S(=O)(=O)c2cn(Cc3ccccc3F)c3cc(OC)c(OC)cc3c2=O)cc1	-0.8%	.	.	14.6µM*	.	?
CN(C(=O)CSc1nc2ccc(NC(=O)c3cccc(F)c3)cc2s1)c1ccccc1	-7.4%	.	.	8.2µM*	.	6.51µM*
Cc1ncsc1CCC(=O)N1CC(=O)N(C2CCCCC2)CC(OCc2ccccc2)C1 (stereo not drawn)	40.1%	.	.	.	.	.
CN1CCN(S(=O)(=O)c2cc3ccccc3oc2=O)CC1	31.2%	.	.	.	.	.
COc1ccc(NC(=O)Cn2nnc(C(=O)NCc3ccccc3)c2N)c(OC)c1	-4.8%	29.6	?	?	?	13µM*
Cc1cccc(NC(=O)COc2ccc(/C=C(\C#N)C(=O)N3CCOCC3)cc2)c1	20.5%	.	.	.	.	.
Cc1nc2ccccc2c(=O)n1Cc1ccco1	179.7%	15.0	5.2%	-5.1%	-1.1%	-18.3%
O=C(N/N=C/c1ccc2c(c1)OCO2)c1ccc2c(c1)OCCO2	-9.4%	-8.5	?	16.4µM*	23.1µM*	?
C=CCCC(CN1CCCC1)Oc1ccc(C(=O)NCC)cn1 (stereo not drawn)	11.2%	.	.	.	.	.
CCn1c(C)c(C)c2cc(C(=O)NCCCN3CCN(C)CC3)ccc21	24.8%	-18.3	-6.4%	1.8%	2.1%	0.0%
Cc1ccc(OCCN(C)C(=O)COc2ccc3c(C)cc(=O)oc3c2)cc1	16.7%	.	.	.	.	.
COc1ccc(-c2nc(SCC(=O)NCCc3ccccc3)n3[nH]c(=O)cc3n2)cc1	3.8%	.	.	.	.	.
